Values joined by “and” are separate entries in the source; they are usually repeats but may differ in a detail not shown here. Identical values can stand only once. In all, about 5,500 compounds went through this assay and about 2,000 (36%) were called active. Not shown: some 18% with an inconclusive outcome. Rule as the data show it: active = normalized growth mostly below about 0.91 (no sharp cut-off); inconclusive = no clear call, values can overlap the other calls; inactive = mostly above about 0.92. The list shows a part of the results.
Test: chemical genetic growth profiling, strain panel (AID 1159580);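 also: tested at 20 µM; growth read once vehicle control cultures reached saturation at 30 °C; 1 = growth at the plate median or of vehicle wells; lower values mean less growth of the strain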
Conditions: S. cerevisiae deletion strains, growth OD

Measured: normalized growth

C[C@@H]1C(=O)O[C@H]2[C@H]1CC[C@@]1(C)C=CC(=O)[C@@]3(C)O[C@@]213
inactive: locus YAL013W, strain DEP1, hits give low values 1 | locus YAL021C, strain ccr4, hits give low values 1.01 | locus YAL026C, strain drs2, hits give low values 1.02 | locus YAL030W, strain snc1, hits give low values 1.01 | locus YBL061C, strain skt5, hits give low values 1.01 | locus YBR009C, strain hhf1, hits give low values 1.01 | locus YBR021W, strain FUR4, hits give low values 1 | locus YBR023C, strain chs3, hits give low values 1.02 | locus YBR171W, strain sec66, hits give low values 1.02 | locus YBR229C, strain ROT2, hits give low values 1.01 | locus YBR231C, strain swc5, hits give low values 1.02 | locus YBR279W, strain paf1, hits give low values 1.01 | locus YCL011C, strain gbp2, hits give low values 1.01 | locus YCL016C, strain dcc1, hits give low values 1 | locus YCL029C, strain bik1, hits give low values 1.04 | locus YCL069W, strain vba3, hits give low values 1.03 | locus YCR088W, strain abp1, hits give low values 1.01 | locus YDL005C, strain med2, hits give low values 1.02 | locus YDL035C, strain GPR1, hits give low values 1.02 | locus YDL040C, strain nat1, hits give low values 1 | locus YDL074C, strain BRE1, hits give low values 1.02 | locus YDL101C, strain DUN1, hits give low values 1.01 | locus YDL134C, strain PPH21, hits give low values 0.993 | locus YDL185W, strain tfp1, hits give low values 0.986 | locus YDL192W, strain arf1, hits give low values 1.01 | locus YDR001C, strain nth1, hits give low values 1.01 | locus YDR069C, strain doa4, hits give low values 1.03 | locus YDR101C, strain arx1, hits give low values 1.01 | locus YDR137W, strain rgp1, hits give low values 0.982 | locus YDR150W, strain NUM1, hits give low values 1.01 | locus YDR159W, strain sac3, hits give low values 1.06 | locus YDR162C, strain NBP2, hits give low values 1.02 | locus YDR195W, strain ref2 1.01 | locus YDR297W, strain sur2, hits give low values 1 | locus YDR318W, strain mcm21, hits give low values 1.02 | locus YDR334W, strain swr1, hits give low values 1.02 | locus YDR335W, strain msn5, hits give low values 1.01 | locus YDR388W, hits give low values 1.01 | locus YDR392W, strain spt3, hits give low values 0.996 | locus YDR502C, strain sam2, hits give low values 1.02 | locus YEL003W, strain gim4, hits give low values 1.01 | locus YEL037C, strain rad23, hits give low values 1.02 | locus YEL061C, strain CIN8 (second series), hits give low values 1.01 | locus YEL061C, strain CIN8, hits give low values 1.01 | locus YER015W, strain faa2, hits give low values 1.02 | locus YER016W, strain bim1, hits give low values 1.01 | locus YER110C, hits give low values 1.01 | locus YER111C, strain swi4, hits give low values 1.02 | locus YER155C, strain BEM2 (second series), hits give low values 1.03 | locus YER155C, strain BEM2, hits give low values 0.996 | locus YER167W, strain BCK2, hits give low values 1.02 | locus YFR010W, strain ubp6, hits give low values 1.06 | locus YGL078C, strain dbp3, hits give low values 1.03 | locus YGL086W, strain mad1, hits give low values 1.02 | locus YGL167C, strain pmr1, hits give low values 1.02 | locus YGL173C, strain kem1, hits give low values 1.02 | locus YGL227W, strain vid30, hits give low values 1.02 | locus YGL240W, strain doc1, hits give low values 1.01 | locus YGL248W, strain PDE1, hits give low values 1.02 | locus YGL253W, strain hxk2, hits give low values 1.05 | locus YGR078C, strain PAC10, hits give low values 1.02 | locus YGR135W, strain pre9, hits give low values 1.03 | locus YGR229C, strain SMI1, hits give low values 1.02 | locus YGR252W, strain gcn5, hits give low values 1.06 | locus YHR013C, strain ard1, hits give low values 0.995 | locus YHR027C, strain rpn1, hits give low values 1.02 | locus YHR030C, strain SLT2, hits give low values 1.01 and 1.04 | locus YHR079C, strain IRE1 (second series), hits give low values 1.02 | locus YHR079C, strain IRE1, hits give low values 1.04 | locus YHR094C, strain hxt1, hits give low values 1 | locus YHR129C, strain ARP1, hits give low values 1.01 | locus YHR142W, strain chs7, hits give low values 1.02 | locus YHR200W, strain rpn10, hits give low values 1.02 | locus YIL066C, strain RNR3, hits give low values 1.02 | locus YIL073C, strain SPO22, hits give low values 1.05 | locus YIL125W, strain kgd1, hits give low values 1.03 | locus YIR030C, strain dcg1, hits give low values 1.02 | locus YJL092W, strain hpr5, hits give low values 1.02 | locus YJL095W, strain BCK1 (second series), hits give low values 1.01 | locus YJL095W, strain BCK1, hits give low values 1.03 | locus YJL115W, strain asf1, hits give low values 1.02 | locus YJL129C, strain trk1, hits give low values 1.04 | locus YJL134W, strain LCB3, hits give low values 1 | locus YJL154C, strain vps35, hits give low values 1.01 | locus YJL164C, strain tpk1, hits give low values 1.01 | locus YJL166W, strain qcr8, hits give low values 1.01 | locus YJL168C, strain set2, hits give low values 1.01 | locus YJL187C, strain SWE1 (second series), hits give low values 1.04 | locus YJR043C, strain POL32, hits give low values 1.02 | locus YJR066W, strain TOR1, hits give low values 0.959 | locus YJR075W, strain HOC1, hits give low values 1.02
